From ChEMBL document CHEMBL3988442, “University of Dundee, Small-Polar-MMV Screening Library” (2021) come the findings set out here.

For part of these data: Results with a measured potency or affinity are listed apart. A value given as a limit tells only on which side of the number the result lay.

Experiment [1] concerns the target Protein translocase subunit SecA (Escherichia coli (strain K12)) (UniProt P10408). The experiment is described as follows: Assay to Identify E. coli SecA ATPase Inhibitors. As to conditions: 30 µM. The arrangement: scale not given: direction of the effect not stated beside the values. It counts as functional.
The target of experiment [2] is T1, Ubiquitin-activating enzyme e1, putative (Leishmania donovani (strain BPK282A1)) (UniProt E9BSI1).
T1 sequence (whole entry): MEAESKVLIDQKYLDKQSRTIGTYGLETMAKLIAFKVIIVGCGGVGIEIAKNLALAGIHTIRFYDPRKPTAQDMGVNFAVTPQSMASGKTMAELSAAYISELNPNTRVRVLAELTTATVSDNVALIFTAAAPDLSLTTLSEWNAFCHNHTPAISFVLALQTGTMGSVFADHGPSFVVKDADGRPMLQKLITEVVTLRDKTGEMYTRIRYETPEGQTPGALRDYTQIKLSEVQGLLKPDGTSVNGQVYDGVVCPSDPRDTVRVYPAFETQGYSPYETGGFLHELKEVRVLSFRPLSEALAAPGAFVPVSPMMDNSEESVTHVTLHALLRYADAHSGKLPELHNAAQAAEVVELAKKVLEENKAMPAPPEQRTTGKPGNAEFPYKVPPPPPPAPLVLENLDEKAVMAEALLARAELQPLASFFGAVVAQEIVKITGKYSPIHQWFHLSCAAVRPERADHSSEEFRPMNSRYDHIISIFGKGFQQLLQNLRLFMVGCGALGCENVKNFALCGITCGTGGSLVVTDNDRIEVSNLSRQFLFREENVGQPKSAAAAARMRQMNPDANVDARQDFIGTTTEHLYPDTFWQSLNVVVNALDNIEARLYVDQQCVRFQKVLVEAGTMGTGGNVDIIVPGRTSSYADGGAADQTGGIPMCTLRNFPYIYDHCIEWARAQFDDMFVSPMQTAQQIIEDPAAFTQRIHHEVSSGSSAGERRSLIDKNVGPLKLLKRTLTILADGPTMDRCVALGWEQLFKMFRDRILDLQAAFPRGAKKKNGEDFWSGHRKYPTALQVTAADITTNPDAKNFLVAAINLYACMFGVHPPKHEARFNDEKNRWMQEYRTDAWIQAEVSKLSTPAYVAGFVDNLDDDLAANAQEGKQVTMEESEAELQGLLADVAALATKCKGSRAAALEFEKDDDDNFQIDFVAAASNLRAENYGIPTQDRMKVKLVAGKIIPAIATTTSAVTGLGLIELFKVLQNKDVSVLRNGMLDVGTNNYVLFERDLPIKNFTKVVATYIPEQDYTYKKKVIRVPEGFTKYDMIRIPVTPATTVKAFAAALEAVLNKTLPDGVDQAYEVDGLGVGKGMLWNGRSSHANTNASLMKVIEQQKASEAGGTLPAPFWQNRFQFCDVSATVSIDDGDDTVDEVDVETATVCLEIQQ
The experiment is described as follows: Leishmania donovani Ubiquitin Activating Enzyme (LdE1). It counts as functional. The arrangement: scale not given: direction of the effect not stated beside the values. To be noted: 30 µM.

Experiment [3] addresses T2, Aspartate--tRNA(Asp/Asn) ligase (Mycobacterium tuberculosis (strain ATCC 25618 / H37Rv)) (UniProt P9WFW3).
T2 sequence (whole entry): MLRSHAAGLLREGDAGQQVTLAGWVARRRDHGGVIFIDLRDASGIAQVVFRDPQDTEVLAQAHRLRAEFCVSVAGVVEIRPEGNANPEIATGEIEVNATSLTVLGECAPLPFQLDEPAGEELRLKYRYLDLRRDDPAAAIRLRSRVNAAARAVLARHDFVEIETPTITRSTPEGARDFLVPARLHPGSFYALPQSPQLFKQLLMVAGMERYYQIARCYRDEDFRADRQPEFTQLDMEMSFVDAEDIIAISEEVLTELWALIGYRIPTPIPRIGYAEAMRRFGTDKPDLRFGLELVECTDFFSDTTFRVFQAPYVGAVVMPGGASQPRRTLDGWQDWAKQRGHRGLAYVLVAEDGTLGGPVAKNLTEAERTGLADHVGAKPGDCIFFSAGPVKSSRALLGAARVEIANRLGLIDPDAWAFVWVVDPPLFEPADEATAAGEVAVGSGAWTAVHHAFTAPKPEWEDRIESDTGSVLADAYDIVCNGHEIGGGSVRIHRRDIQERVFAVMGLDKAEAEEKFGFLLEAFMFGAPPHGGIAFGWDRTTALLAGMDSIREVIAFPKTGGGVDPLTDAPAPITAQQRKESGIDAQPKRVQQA
The experiment is described as follows: Assay for Asp RNA synthetase-1 from Mycobacterium tuberculosis. The arrangement: scale not given: direction of the effect not stated beside the values. To be noted: 30 µM. In kind it is functional.

The target in experiment [4] is AMP-activated protein kinase, AMPK (Homo sapiens) (UniProt P54646+O43741+P54619+Q9UGJ0+Q9Y478+Q13131+Q9UGI9). The experiment is described as follows: AMP-dependent Kinase enzyme assay. An in vitro enzyme assay that detects ADP turnover that is directly proportional to AMPK activity. This uses naive AMPK that is activated during the assay with MK-8722. It counts as functional. More on the design: scale not given: direction of the effect not stated beside the values. To be noted: 30 µM.

In experiment [5] the target is Sialic acid-binding Ig-like lectin 9 (Homo sapiens) (UniProt Q9Y336). In words: Hs-Siglec9 ALPHAscreen SOP 20170721. More on the design: scale not given: direction of the effect not stated beside the values. To be noted: 10 µM.
Another experiment has as its system Trypanosoma cruzi. In words: Trypanosoma cruzi phosphomannomutase and mannose-1-phosphate guanylyltransferase assay. As to conditions: 10 µM. It counts as functional. More on the design: scale not given: direction of the effect not stated beside the values.
The target in experiment [6] is T3, Arginase-2, mitochondrial (Homo sapiens) (UniProt P78540).
T3 sequence (whole entry): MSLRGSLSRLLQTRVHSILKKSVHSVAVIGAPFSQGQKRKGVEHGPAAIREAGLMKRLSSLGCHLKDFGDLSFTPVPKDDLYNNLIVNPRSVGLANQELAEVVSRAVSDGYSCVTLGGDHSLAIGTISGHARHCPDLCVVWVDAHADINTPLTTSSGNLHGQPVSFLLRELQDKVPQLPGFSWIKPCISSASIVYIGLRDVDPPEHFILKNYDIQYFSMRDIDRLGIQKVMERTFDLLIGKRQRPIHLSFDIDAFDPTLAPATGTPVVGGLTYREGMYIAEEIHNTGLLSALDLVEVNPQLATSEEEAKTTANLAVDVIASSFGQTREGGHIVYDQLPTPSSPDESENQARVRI
In words: in vitro enzyme assay to detect the production of urea directly proportional to the activity of Arginase II. In kind it is functional. The arrangement: scale not given: in the data most compounds retested in dose-response had high values. As to conditions: 33.3 µM.

Experiment [7] concerns the target T4, Proteasome subunit beta (Trypanosoma cruzi) (UniProt O96673).
T4 sequence (whole entry): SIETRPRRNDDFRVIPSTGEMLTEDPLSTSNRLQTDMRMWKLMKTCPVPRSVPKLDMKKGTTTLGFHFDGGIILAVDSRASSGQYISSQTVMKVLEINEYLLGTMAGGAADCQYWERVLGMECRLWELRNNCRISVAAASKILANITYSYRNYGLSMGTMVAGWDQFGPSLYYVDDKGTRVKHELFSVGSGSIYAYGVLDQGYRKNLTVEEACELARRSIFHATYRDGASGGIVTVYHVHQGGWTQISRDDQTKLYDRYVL
In words: Trypanosoma cruzi proteasome chymotrypsin-like activity (TcProtChymo) assay. In kind it is functional. The arrangement: scale not given: in the data most compounds retested in dose-response had high values. As to conditions: 9.37 µM.

The species named for a further experiment is Homo sapiens. The experiment is described as follows: To identify inhibition of the IFN signalling (Jak-Stat) pathway via expression of an eGFP reporter gene under the control of an IFN-stimulated response element (ISRE) containing MxA promoter. In kind it is functional. The arrangement: scale not given: direction of the effect not stated beside the values. To be noted: 30 µM.

Experiment [8] deals with Shiga toxin 2 (Escherichia coli O157:H7) (UniProt P09385+P09386). The experiment is described as follows: E. coli 0.157:H7 Shiga Toxin SOP - stx2 screening assay. In kind it is functional. As to conditions: 30 µM. More on the design: scale not given: direction of the effect not stated beside the values.
In experiment [9] the target is T5, Tyrosyl-tRNA synthetase, putative (Trypanosoma cruzi (strain CL Brener)) (UniProt Q4DSP6).
T5 sequence (whole entry): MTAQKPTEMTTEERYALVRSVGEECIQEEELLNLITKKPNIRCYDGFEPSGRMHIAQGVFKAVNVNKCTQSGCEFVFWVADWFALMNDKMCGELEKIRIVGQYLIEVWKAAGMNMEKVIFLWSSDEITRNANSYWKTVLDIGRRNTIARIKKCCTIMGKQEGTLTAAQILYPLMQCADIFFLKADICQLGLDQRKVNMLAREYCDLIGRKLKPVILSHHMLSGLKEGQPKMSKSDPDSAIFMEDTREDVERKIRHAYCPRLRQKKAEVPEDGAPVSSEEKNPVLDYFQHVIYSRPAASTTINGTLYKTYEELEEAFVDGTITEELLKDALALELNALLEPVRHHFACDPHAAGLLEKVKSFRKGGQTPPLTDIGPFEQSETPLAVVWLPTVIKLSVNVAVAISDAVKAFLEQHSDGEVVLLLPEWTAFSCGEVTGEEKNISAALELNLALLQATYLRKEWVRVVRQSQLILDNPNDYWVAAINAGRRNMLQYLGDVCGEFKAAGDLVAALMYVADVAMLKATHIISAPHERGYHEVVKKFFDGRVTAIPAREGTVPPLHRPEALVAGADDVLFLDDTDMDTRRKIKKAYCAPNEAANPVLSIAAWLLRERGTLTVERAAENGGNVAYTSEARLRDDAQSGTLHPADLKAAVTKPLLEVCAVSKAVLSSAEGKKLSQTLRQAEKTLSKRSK
The experiment is described as follows: Trypanosoma cruzi tyrosyl tRNA synthetase (TcYRS) _High Tyrosine SOP. In kind it is functional. The arrangement: scale not given: in the data most compounds retested in dose-response had high values. To be noted: 30 µM.

Experiment [10] addresses T5, Tyrosyl-tRNA synthetase, putative (Trypanosoma cruzi (strain CL Brener)). The experiment is described as follows: Trypanosoma cruzi tyrosyl tRNA synthetase (TcYRS) SOP. In kind it is functional. The arrangement: scale not given: direction of the effect not stated beside the values. To be noted: 30 µM.
Experiment [11] has as its target Chromo domain-containing protein 1 (Saccharomyces cerevisiae (strain ATCC 204508 / S288c) (Baker's yeast)) (UniProt P32657). The experiment is described as follows: ScCHD-1 Enzyme Inhibition Assay. The arrangement: scale not given: in the data most compounds retested in dose-response had high values. As to conditions: 30 µM. In kind it is functional.
The target of experiment [12] is T6, Methionyl-tRNA synthetase, putative (Leishmania donovani (strain BPK282A1)) (UniProt E9BF75).
T6 sequence (whole entry): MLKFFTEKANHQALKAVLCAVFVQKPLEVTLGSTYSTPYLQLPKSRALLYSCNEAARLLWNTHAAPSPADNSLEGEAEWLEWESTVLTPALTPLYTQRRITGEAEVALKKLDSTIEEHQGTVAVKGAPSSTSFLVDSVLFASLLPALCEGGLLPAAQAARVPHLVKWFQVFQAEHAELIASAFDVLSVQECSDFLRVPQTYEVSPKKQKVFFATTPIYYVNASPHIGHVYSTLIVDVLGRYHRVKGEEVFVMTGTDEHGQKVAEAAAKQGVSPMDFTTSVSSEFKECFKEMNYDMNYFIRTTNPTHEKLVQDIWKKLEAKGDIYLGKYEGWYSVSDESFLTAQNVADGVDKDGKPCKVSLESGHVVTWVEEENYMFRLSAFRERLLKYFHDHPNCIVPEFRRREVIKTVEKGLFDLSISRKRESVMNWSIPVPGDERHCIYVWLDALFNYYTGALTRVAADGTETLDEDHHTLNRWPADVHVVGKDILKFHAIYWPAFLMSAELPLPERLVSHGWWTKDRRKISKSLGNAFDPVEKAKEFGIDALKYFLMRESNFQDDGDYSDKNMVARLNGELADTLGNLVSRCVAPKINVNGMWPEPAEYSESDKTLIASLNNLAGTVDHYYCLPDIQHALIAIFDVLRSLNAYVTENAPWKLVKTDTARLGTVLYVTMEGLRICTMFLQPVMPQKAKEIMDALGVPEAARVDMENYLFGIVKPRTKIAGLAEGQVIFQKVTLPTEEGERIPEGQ
The experiment is described as follows: Leishmania donovani Methionine tRNA synthetase (LdMetRS):v7. Dose response assay. It counts as functional. More on the design: conc 80 nM, time 150 minutes.

Sequence of Chromo domain-containing protein 1 (Saccharomyces cerevisiae (strain ATCC 204508 / S288c) (Baker's yeast)) (P32657 whole entry, the tested form may be a part): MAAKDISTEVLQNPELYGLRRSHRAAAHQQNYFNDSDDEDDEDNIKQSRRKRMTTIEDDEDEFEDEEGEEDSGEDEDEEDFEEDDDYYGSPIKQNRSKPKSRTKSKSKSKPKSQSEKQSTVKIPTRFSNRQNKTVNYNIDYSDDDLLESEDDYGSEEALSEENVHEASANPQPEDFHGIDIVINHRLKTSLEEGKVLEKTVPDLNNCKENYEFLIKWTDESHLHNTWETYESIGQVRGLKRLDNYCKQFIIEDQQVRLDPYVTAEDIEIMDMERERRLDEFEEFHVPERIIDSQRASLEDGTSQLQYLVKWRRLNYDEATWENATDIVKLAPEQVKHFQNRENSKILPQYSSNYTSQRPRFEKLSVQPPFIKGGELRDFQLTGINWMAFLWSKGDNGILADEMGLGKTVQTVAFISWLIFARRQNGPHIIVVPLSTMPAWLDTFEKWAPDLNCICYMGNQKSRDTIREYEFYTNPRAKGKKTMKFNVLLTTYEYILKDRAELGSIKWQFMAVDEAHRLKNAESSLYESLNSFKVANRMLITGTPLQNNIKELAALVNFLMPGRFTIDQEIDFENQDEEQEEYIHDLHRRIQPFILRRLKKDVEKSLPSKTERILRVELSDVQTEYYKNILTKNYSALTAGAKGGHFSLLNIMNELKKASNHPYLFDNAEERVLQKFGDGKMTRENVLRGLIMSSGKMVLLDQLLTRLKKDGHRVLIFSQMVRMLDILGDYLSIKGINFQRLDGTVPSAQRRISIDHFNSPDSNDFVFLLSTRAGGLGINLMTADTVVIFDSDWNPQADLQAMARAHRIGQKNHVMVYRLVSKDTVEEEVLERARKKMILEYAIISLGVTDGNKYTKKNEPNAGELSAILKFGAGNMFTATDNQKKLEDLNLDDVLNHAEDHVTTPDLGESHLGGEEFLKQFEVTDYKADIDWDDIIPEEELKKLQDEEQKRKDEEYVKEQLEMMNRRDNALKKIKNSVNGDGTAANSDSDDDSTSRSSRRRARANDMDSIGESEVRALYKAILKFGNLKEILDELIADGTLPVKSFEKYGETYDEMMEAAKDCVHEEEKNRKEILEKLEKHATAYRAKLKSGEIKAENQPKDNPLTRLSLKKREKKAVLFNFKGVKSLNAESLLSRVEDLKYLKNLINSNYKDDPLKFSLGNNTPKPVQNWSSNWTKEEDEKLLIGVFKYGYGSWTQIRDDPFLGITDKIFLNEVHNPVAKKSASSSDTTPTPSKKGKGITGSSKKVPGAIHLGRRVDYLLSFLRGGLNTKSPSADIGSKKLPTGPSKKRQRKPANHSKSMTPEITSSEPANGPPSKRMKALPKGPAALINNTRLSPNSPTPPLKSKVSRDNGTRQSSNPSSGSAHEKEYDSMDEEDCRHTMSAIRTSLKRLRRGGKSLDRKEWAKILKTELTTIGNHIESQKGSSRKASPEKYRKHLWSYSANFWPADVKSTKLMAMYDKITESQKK
Sequence of Sialic acid-binding Ig-like lectin 9 (Homo sapiens) (Q9Y336 whole entry): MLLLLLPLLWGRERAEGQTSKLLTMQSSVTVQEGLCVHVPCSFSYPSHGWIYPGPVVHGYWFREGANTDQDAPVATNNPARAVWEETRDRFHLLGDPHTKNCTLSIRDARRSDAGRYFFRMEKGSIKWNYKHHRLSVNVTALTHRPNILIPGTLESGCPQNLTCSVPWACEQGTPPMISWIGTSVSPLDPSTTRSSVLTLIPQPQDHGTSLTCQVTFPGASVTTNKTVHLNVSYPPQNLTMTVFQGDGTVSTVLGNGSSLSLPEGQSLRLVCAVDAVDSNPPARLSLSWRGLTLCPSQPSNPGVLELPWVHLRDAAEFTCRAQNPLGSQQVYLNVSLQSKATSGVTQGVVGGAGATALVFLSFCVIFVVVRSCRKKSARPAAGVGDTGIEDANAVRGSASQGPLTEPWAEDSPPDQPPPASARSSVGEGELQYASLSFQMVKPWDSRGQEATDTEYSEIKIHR
Sequence of Protein translocase subunit SecA (Escherichia coli (strain K12)) (P10408 whole entry): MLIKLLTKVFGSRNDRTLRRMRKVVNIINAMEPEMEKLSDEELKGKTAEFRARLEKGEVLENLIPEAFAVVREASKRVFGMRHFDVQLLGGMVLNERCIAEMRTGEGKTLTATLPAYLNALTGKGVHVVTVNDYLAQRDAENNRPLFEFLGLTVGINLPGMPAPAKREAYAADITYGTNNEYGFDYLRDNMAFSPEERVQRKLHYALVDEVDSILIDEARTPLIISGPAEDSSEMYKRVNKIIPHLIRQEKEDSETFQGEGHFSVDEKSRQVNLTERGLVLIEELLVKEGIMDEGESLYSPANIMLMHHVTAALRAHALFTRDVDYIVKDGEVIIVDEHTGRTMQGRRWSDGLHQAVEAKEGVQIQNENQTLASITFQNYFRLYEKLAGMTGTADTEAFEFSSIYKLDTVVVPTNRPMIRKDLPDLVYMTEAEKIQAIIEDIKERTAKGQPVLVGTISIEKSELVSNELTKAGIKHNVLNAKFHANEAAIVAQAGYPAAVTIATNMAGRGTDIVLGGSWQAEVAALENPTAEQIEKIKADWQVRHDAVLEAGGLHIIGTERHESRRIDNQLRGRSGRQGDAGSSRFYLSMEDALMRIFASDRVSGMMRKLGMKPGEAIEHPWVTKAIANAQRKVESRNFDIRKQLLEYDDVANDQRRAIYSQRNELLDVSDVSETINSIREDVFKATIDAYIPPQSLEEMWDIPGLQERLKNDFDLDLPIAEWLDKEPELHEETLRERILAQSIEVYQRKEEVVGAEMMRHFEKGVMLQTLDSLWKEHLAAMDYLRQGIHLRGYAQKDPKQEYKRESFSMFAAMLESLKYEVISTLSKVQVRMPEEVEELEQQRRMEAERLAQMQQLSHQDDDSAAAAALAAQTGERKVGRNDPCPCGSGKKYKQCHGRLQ

For the compound `c1cncc(CO[C@H]2CC[C@H]3[C@@H]2OCCN3C2CCOCC2)c1`, the Percent Effect is 1.26% in experiment [1]; 2.74% in [2]; 0.0456% in experiment [3]; -4.02% in experiment [4]; 5.81% in [5]; 7.14% in the experiment with Trypanosoma cruzi. For the same compound, the Percent Effect in experiment [6] was -0.399%; in [7] it was 4.37%; in the experiment listed under Homo sapiens, -1.77%; in [8], -20.6%; in [9], 3.12%; in experiment [10], 8.64%. In addition, the Percent Effect in experiment [11] amounted to 1.15%.

With `COc1cccc(CC(C)NC(=O)NCc2ccn(C)c2)c1` (stereo not drawn), the PXC50 in [12] (MAX_EFFECT 39.40455342), in experiment [12] (MAX_EFFECT 41.30434783) and in experiment [12] (MAX_EFFECT 46.2585034) was below 4 each time.

Turning to `Cc1cc(C(F)(F)F)nc(N2CCN3CCCC3C2)n1` (stereo not drawn), the PXC50 in experiment [12] (MAX_EFFECT 10.18276762) and in experiment [12] (MAX_EFFECT 10.96605744) was below 4 in each case.

On to `Cc1ccc(N2CCC3(CN(CCO)CCC3(F)F)C2)nn1` (stereo not drawn), for which the PXC50 in experiment [12] (MAX_EFFECT 9.719626168) and in [12] (MAX_EFFECT 11.33786848) was below 4 throughout.

Turning to `c1cnc(N2CCCC3(CCN(Cc4ccncc4)C3)C2)nc1` (stereo not drawn), the Percent Effect in experiment [1] is -2.54%; in [2], 8.11%; in experiment [3], 4.42%; in experiment [4] it was 2.74%; in [5], -7%; in the experiment on Trypanosoma cruzi, -1.66%. Besides, the Percent Effect in experiment [6] is -6.69%; in experiment [7] it was 24.7%; in the experiment filed under Homo sapiens, -1.82%; in experiment [8] it was 1.1%; in [9] it was 1.08%; in experiment [10] it was 15.4%. Also, in experiment [11], the Percent Effect was -3.48%.
